Inconclusive results are not listed. Activity calls are given as the source filed them. Calls come from the whole dose curve; as a rule, active = well fitted curve in the direction sought with a large enough effect; inconclusive = small, poorly fitted or top-dose-only effect, or another doubt; inactive = no such curve, though single readings can be large; an effect the other way counts as inactive or inconclusive.
Legend:
[1] = test system: MCC-13; experiment: qHTS assay to identify novel small-molecules to repurpose for Merkel cell carcinoma treatment (AID 1296009); conditions: MCC and control cell lines, CellTiter-Glo viability, 72 h; series mostly up to 46 µM; note: nearly all actives have a fitted effect of over 60% in size
Method in brief: (§1)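 Cell viability, measured as CellTiter-Glo luminescence, was normalized between DMSO and no-cell wells. The cells had been exposed to 8- or 11-point compound dilutions for 72 hr at 37 degree celsius.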

[2] = test system: MCC-26; experiment: as above; conditions: MCC and control cell lines, CellTiter-Glo viability, 72 h; series mostly up to 46 µM
Method in brief: as §1

[3] = test system: MKL-1; experiment: as above; conditions: MCC and control cell lines, CellTiter-Glo viability, 72 h; series mostly up to 46 µM
Method in brief: as §1

[4] = test system: MKL-2; experiment: as above; conditions: MCC and control cell lines, CellTiter-Glo viability, 72 h; series mostly up to 46 µM
Method in brief: as §1

[5] = test system: UISO; experiment: as above; conditions: MCC and control cell lines, CellTiter-Glo viability, 72 h; series mostly up to 46 µM
Method in brief: as §1

[6] = test system: WaGa; experiment: as above; conditions: MCC and control cell lines, CellTiter-Glo viability, 72 h; series mostly up to 46 µM
Method in brief: as §1

[7] = test system: C33A; experiment: Primary qHTS to identify gynecologic anti-cancer compounds using libraries of approved drugs and bioactive compounds (AID 1345084); conditions: Gynecologic cancer cell panel viability, ATPlite luminescence, 48 h; series mostly up to 57.5 µM; note: nearly all actives have a fitted effect of over 55% in size
Method in brief: (§2)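 Five-concentration response, 48 h; readout is ATP-driven luciferase luminescence.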

[8] = test system: CAOV3; experiment: as above; conditions: Gynecologic cancer cell panel viability, ATPlite luminescence, 48 h; series mostly up to 57.5 µM
Method in brief: as §2

[9] = test system: CASKI; experiment: as above; conditions: Gynecologic cancer cell panel viability, ATPlite luminescence, 48 h; series mostly up to 57.5 µM
Method in brief: as §2

[10] = test system: Es-2; experiment: as above; conditions: Gynecologic cancer cell panel viability, ATPlite luminescence, 48 h; series mostly up to 57.5 µM
Method in brief: as §2

[11] = test system: HeLa; experiment: as above; conditions: Gynecologic cancer cell panel viability, ATPlite luminescence, 48 h; series mostly up to 57.5 µM
Method in brief: as §2

[12] = test system: Hek293T; experiment: as above; conditions: Gynecologic cancer cell panel viability, ATPlite luminescence, 48 h, control line for the selectivity index; series mostly up to 57.5 µM
Method in brief: as §2

[13] = test system: JEG-3; experiment: as above; conditions: Gynecologic cancer cell panel viability, ATPlite luminescence, 48 h; series mostly up to 57.5 µM
Method in brief: as §2

[14] = test system: OV90; experiment: as above; conditions: Gynecologic cancer cell panel viability, ATPlite luminescence, 48 h; series mostly up to 57.5 µM
Method in brief: as §2

[15] = test system: PA-1; experiment: as above; conditions: Gynecologic cancer cell panel viability, ATPlite luminescence, 48 h; series mostly up to 57.5 µM
Method in brief: as §2

[16] = test system: Tov-21-G; experiment: as above; conditions: Gynecologic cancer cell panel viability, ATPlite luminescence, 48 h; series mostly up to 57.5 µM
Method in brief: as §2

[17] = test system: Tov112D; experiment: as above; conditions: Gynecologic cancer cell panel viability, ATPlite luminescence, 48 h; series mostly up to 57.5 µM
Method in brief: as §2

[18] = Drug repurposing screens with cells derived from glioblastoma tumor samples (AID 1345199); conditions: GBM patient neurospheres viability, ATP luminescence, 48 h; note: nearly all actives have a fitted effect of over 40% in size
Method in brief: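 Primary testing used CD133+ neurospheres from four GBM patients, seven concentrations, 48 h exposure and ATP-based viability; confirmation added three slower-growing patient lines.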

[19] = test system: SKOV3; experiment: Primary qHTS to identify gynecologic anti-cancer compounds using libraries of approved drugs and bioactive compounds (AID 1345084); conditions: Gynecologic cancer cell panel viability, ATPlite luminescence, 48 h; series mostly up to 57.5 µM; note: nearly all actives have a fitted effect of over 55% in size
Method in brief: as §2

[20] = at 45.9 µM (top of the series), tumour line B
[21] = at 45.9 µM (top of the series), tumour line D
[22] = at 46 µM (top of the series), tumour line A
% is set by controls: 0 for no effect and ±100 for the full control effect.

CCCOC(=O)Cc1ccc(OCC(=O)N(CC)CC)c(OC)c1
inactive: Potency [1] | Potency [2] | Potency [3] | Potency [4] | Potency [5] | Potency [6] | Potency [7] | Potency [8] | Potency [9] | Potency [10] | Potency [11] | Potency [12] | Potency [13] | Potency [14] | Potency [15] | Potency [16] | Potency [17] | activity, negative = cell killing [18, 20] -0.689% | activity, negative = cell killing [18, 21] -1.94% | activity, negative = cell killing [18, 22] -27.4%

C[N+]1(C)[C@@H]2CC[C@H]1CC(OC(=O)C(CO)c1ccccc1)C2 (some centres undefined)
inactive: Potency [1] | Potency [2] | Potency [3] | Potency [4] | Potency [5] | Potency [6] | Potency [7] | Potency [8] | Potency [9] | Potency [10] | Potency [11] | Potency [12] | Potency [13] | Potency [14] | Potency [15] | Potency [19] | Potency [16] | Potency [17] | activity, negative = cell killing ([18]; at 21.2 µM (top of the series), tumour line B) -14.5% | activity, negative = cell killing ([18]; at 21.2 µM (top of the series), tumour line D) -3.94% | activity, negative = cell killing ([18]; at 21.3 µM (top of the series), tumour line A) -14.4% | activity, negative = cell killing [18, 20] -1.41% | activity, negative = cell killing [18, 21] -16.2% | activity, negative = cell killing ([18]; at 46.1 µM (top of the series), tumour line C) -12.5%

ClC1=C(Cl)C2(Cl)C(CBr)CC1(Cl)C2(Cl)Cl (centres undefined)
inactive: Potency [1] | Potency [2] | Potency [3] | Potency [4] | Potency [5] | Potency [6] | Potency [7] | Potency [9] | Potency [10] | Potency [11] | Potency [12] | Potency [13] | Potency [14] | Potency [15] | Potency [19] | Potency [16] | Potency [17]

Oc1c(Br)cc(Br)cc1Br
inactive: Potency [1] | Potency [2] | Potency [3] | Potency [4] | Potency [5] | Potency [6] | Potency [7] | Potency [8] | Potency [9] | Potency [10] | Potency [11] | Potency [12] | Potency [13] | Potency [14] | Potency [15] | Potency [19] | Potency [16] | Potency [17] | activity, negative = cell killing [18, 20] -7.26% | activity, negative = cell killing [18, 21] 14.2% | activity, negative = cell killing [18, 22] -28%

CCOC(=O)NC(C)(C)Cc1ccc(Cl)cc1
inactive: Potency [1] | Potency [2] | Potency [3] | Potency [4] | Potency [5] | Potency [6] | Potency [7] | Potency [8] | Potency [9] | Potency [10] | Potency [11] | Potency [12] | Potency [13] | Potency [14] | Potency [15] | Potency [16] | Potency [17] | activity, negative = cell killing [18, 20] 0.659% | activity, negative = cell killing [18, 21] -16.7%

CN1C2CCC(C)(C)C1CC(OC(=O)C(O)(c1cccs1)c1cccs1)C2 (centres undefined)
inactive: Potency [1] | Potency [2] | Potency [3] | Potency [4] | Potency [5] | Potency [6] | Potency [7] | Potency [8] | Potency [9] | Potency [10] | Potency [11] | Potency [12] | Potency [13] | Potency [15] | Potency [19] | Potency [16] | Potency [17]

CC1=C2[C@H]3OC(=O)[C@@H](C)[C@@H]3CC[C@@]2(C)C=CC1=O
inactive: Potency [1] | Potency [2] | Potency [3] | Potency [4] | Potency [5] | Potency [6] | Potency [7] | Potency [8] | Potency [9] | Potency [10] | Potency [11] | Potency [12] | Potency [13] | Potency [14] | Potency [15] | Potency [19] | Potency [16] | Potency [17] | activity, negative = cell killing [18, 20] -4.49% | activity, negative = cell killing [18, 21] -15.5% | activity, negative = cell killing [18, 22] -23.4%

— PubChem BioAssay (NCATS)
